Experimental data reported in PubChem BioAssay AID1159580 (chemical genetic matrix, 2015).
Where “and” joins values, the source holds several entries; their conditions need not be identical. Equal entries are not always repeated. In all, about 5,500 compounds went through this assay and about 2,000 (36%) were called active. Not shown: some 18% with an inconclusive outcome. Rule as the data show it: active = normalized growth mostly below about 0.91 (no sharp cut-off); inconclusive = no clear call, values can overlap the other calls; inactive = mostly above about 0.92. The list shows a part of the results.

Test: chemical genetic growth profiling, strain panel (AID 1159580);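 also: tested at 20 µM; growth read once vehicle control cultures reached saturation at 30 °C; 1 = growth at the plate median or of vehicle wells; lower values mean less growth of the strain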
Details: S. cerevisiae deletion strains, growth OD

Measured: normalized growth

O=C(O)CCCc1ccccc1
active: locus YHR079C, strain IRE1, stronger effect = lower value 0.801 | locus YIL125W, strain kgd1, stronger effect = lower value 0.892 | locus YJR066W, strain TOR1, stronger effect = lower value 0.795 | locus YKL068W, stronger effect = lower value 0.917 | locus YKL085W, strain MDH1 (second series), stronger effect = lower value 0.93 | locus YKL085W, strain MDH1, stronger effect = lower value 0.93 | locus YLR113W, strain HOG1, stronger effect = lower value 0.687 | locus YNL183C, strain NPR1, stronger effect = lower value 0.772 | locus YOR231W, strain MKK1, stronger effect = lower value 0.778 | locus YPL256C, strain CLN2, stronger effect = lower value 0.72 | locus YPR141C, strain kar3, stronger effect = lower value 0.896
1 (inactive) and 0.818 (active): locus YHR030C, strain SLT2, stronger effect = lower value
0.998 (inactive) and 0.811 (active): locus YJL095W, strain BCK1, stronger effect = lower value
inactive: locus YAL021C, strain ccr4, stronger effect = lower value 0.962 | locus YAL026C, strain drs2, stronger effect = lower value 0.989 | locus YAL030W, strain snc1, stronger effect = lower value 0.988 | locus YBL061C, strain skt5, stronger effect = lower value 0.991 | locus YBR009C, strain hhf1, stronger effect = lower value 0.988 | locus YBR021W, strain FUR4, stronger effect = lower value 0.955 | locus YBR023C, strain chs3, stronger effect = lower value 0.994 | locus YBR171W, strain sec66, stronger effect = lower value 0.975 | locus YBR229C, strain ROT2, stronger effect = lower value 0.999 | locus YBR231C, strain swc5, stronger effect = lower value 1 | locus YBR279W, strain paf1, stronger effect = lower value 0.974 | locus YCL011C, strain gbp2, stronger effect = lower value 0.98 | locus YCL016C, strain dcc1, stronger effect = lower value 0.985 | locus YCL029C, strain bik1, stronger effect = lower value 0.982 | locus YCL069W, strain vba3, stronger effect = lower value 0.981 | locus YCR088W, strain abp1, stronger effect = lower value 0.973 | locus YDL005C, strain med2, stronger effect = lower value 0.979 | locus YDL035C, strain GPR1, stronger effect = lower value 1.01 | locus YDL040C, strain nat1, stronger effect = lower value 0.989 | locus YDL074C, strain BRE1, stronger effect = lower value 1 | locus YDL101C, strain DUN1, stronger effect = lower value 1 | locus YDL185W, strain tfp1, stronger effect = lower value 0.948 | locus YDL192W, strain arf1, stronger effect = lower value 0.996 | locus YDR001C, strain nth1, stronger effect = lower value 0.977 | locus YDR069C, strain doa4, stronger effect = lower value 1 | locus YDR101C, strain arx1, stronger effect = lower value 0.941 | locus YDR137W, strain rgp1, stronger effect = lower value 1 | locus YDR150W, strain NUM1, stronger effect = lower value 0.998 | locus YDR159W, strain sac3, stronger effect = lower value 0.981 | locus YDR162C, strain NBP2, stronger effect = lower value 1 | locus YDR195W, strain ref2 1.04 | locus YDR297W, strain sur2, stronger effect = lower value 0.991 | locus YDR318W, strain mcm21, stronger effect = lower value 0.986 | locus YDR334W, strain swr1, stronger effect = lower value 0.978 | locus YDR335W, strain msn5, stronger effect = lower value 0.988 | locus YDR388W, stronger effect = lower value 0.999 | locus YDR392W, strain spt3, stronger effect = lower value 0.963 | locus YDR502C, strain sam2, stronger effect = lower value 0.981 | locus YEL003W, strain gim4, stronger effect = lower value 0.986 | locus YEL037C, strain rad23, stronger effect = lower value 0.989 | locus YEL061C, strain CIN8 (second series), stronger effect = lower value 0.983 | locus YEL061C, strain CIN8, stronger effect = lower value 0.999 | locus YER015W, strain faa2, stronger effect = lower value 1 | locus YER016W, strain bim1, stronger effect = lower value 0.989 | locus YER110C, stronger effect = lower value 1 | locus YER111C, strain swi4, stronger effect = lower value 0.992 | locus YER155C, strain BEM2 (second series), stronger effect = lower value 1.01 | locus YER155C, strain BEM2, stronger effect = lower value 0.975 | locus YER167W, strain BCK2, stronger effect = lower value 1 | locus YFR010W, strain ubp6, stronger effect = lower value 0.997 | locus YGL078C, strain dbp3, stronger effect = lower value 0.933 | locus YGL086W, strain mad1, stronger effect = lower value 0.97 | locus YGL167C, strain pmr1, stronger effect = lower value 0.995 | locus YGL173C, strain kem1, stronger effect = lower value 0.997 | locus YGL227W, strain vid30, stronger effect = lower value 0.977 | locus YGL240W, strain doc1, stronger effect = lower value 1 | locus YGL248W, strain PDE1, stronger effect = lower value 0.997 | locus YGL253W, strain hxk2, stronger effect = lower value 0.974 | locus YGR135W, strain pre9, stronger effect = lower value 1.04 | locus YGR229C, strain SMI1, stronger effect = lower value 1.01 | locus YGR252W, strain gcn5, stronger effect = lower value 0.939 | locus YHR013C, strain ard1, stronger effect = lower value 1.01 | locus YHR027C, strain rpn1, stronger effect = lower value 1.01 | locus YHR079C, strain IRE1 (second series), stronger effect = lower value 0.975 | locus YHR094C, strain hxt1, stronger effect = lower value 0.995 | locus YHR129C, strain ARP1, stronger effect = lower value 0.993 | locus YHR142W, strain chs7, stronger effect = lower value 0.988 | locus YHR200W, strain rpn10, stronger effect = lower value 0.996 | locus YIL066C, strain RNR3, stronger effect = lower value 0.999 | locus YIL073C, strain SPO22, stronger effect = lower value 1.06 | locus YIR030C, strain dcg1, stronger effect = lower value 0.988 | locus YJL092W, strain hpr5, stronger effect = lower value 0.985 | locus YJL095W, strain BCK1 (second series), stronger effect = lower value 0.989 | locus YJL115W, strain asf1, stronger effect = lower value 0.986 | locus YJL129C, strain trk1, stronger effect = lower value 0.983 | locus YJL134W, strain LCB3, stronger effect = lower value 1.01 | locus YJL154C, strain vps35, stronger effect = lower value 0.976 | locus YJL164C, strain tpk1, stronger effect = lower value 0.987 | locus YJL166W, strain qcr8, stronger effect = lower value 0.992 | locus YJL168C, strain set2, stronger effect = lower value 0.998 | locus YJL187C, strain SWE1 (second series), stronger effect = lower value 0.99 | locus YJL187C, strain SWE1, stronger effect = lower value 0.99 | locus YJR043C, strain POL32, stronger effect = lower value 0.98 | locus YJR075W, strain HOC1, stronger effect = lower value 1.01 | locus YKL009W, strain mrt4, stronger effect = lower value 1 | locus YKL160W, strain elf1, stronger effect = lower value 0.969 | locus YKR001C, strain vps1, stronger effect = lower value 0.951 | locus YKR026C, strain gcn3, stronger effect = lower value 0.98 | locus YKR091W, strain srl3, stronger effect = lower value 0.98 | locus YLL001W, strain dnm1, stronger effect = lower value 0.995 | locus YLL026W, stronger effect = lower value 0.985 | locus YLL041C, strain sdh2, stronger effect = lower value 0.989 | locus YLR027C, strain aat2, stronger effect = lower value 0.984 | locus YLR039C, strain RIC1, stronger effect = lower value 1.01 | locus YLR058C, strain SHM2, stronger effect = lower value 1 | locus YLR102C, strain apc9, stronger effect = lower value 0.994 | locus YLR221C, strain rsa3, stronger effect = lower value 0.955 | locus YLR258W, strain gsy2, stronger effect = lower value 0.98 | locus YLR262C, strain YPT6 (second series), stronger effect = lower value 0.968 | locus YLR262C, strain YPT6, stronger effect = lower value 1.01 | locus YLR268W, strain sec22, stronger effect = lower value 0.985 | locus YLR320W, strain mms22, stronger effect = lower value 0.992 | locus YLR330W, strain CHS5, stronger effect = lower value 0.998 | locus YLR342W, strain FKS1 (second series), stronger effect = lower value 1.05 | locus YLR342W, strain FKS1, stronger effect = lower value 1.01 | locus YLR357W, strain rsc2, stronger effect = lower value 1 | locus YLR370C, strain arc18, stronger effect = lower value 0.977 | locus YLR371W, strain rom2, stronger effect = lower value 0.99 | locus YLR384C, strain iki3, stronger effect = lower value 0.989 | locus YLR418C, strain cdc73, stronger effect = lower value 1.02 | locus YML016C, strain PPZ1, stronger effect = lower value 1.01 | locus YML032C, strain rad52, stronger effect = lower value 0.982 | locus YML120C, strain ndi1, stronger effect = lower value 1 | locus YML124C, strain tub3, stronger effect = lower value 0.986 | locus YMR058W, strain fet3, stronger effect = lower value 0.989 | locus YMR078C, strain ctf18, stronger effect = lower value 0.992 | locus YMR125W, strain sto1, stronger effect = lower value 0.999 | locus YMR129W, stronger effect = lower value 0.978 | locus YMR205C, strain PFK2, stronger effect = lower value 0.972 | locus YMR223W, strain ubp8, stronger effect = lower value 1.02 | locus YMR231W, strain pep5, stronger effect = lower value 0.985 | locus YMR307W, strain GAS1, stronger effect = lower value 1.1 | locus YNL067W, strain RPL9B, stronger effect = lower value 0.981 | locus YNL071W, strain lat1, stronger effect = lower value 0.992 | locus YNL209W, strain ssb2, stronger effect = lower value 1.01 | locus YNL233W, strain BNI4, stronger effect = lower value 1 | locus YNL248C, strain rpa49, stronger effect = lower value 0.907 | locus YNL250W, strain rad50, stronger effect = lower value 0.925 | locus YNL271C, strain bni1, stronger effect = lower value 0.943 | locus YNL298W, strain CLA4, stronger effect = lower value 0.955 | locus YNL307C, strain MCK1, stronger effect = lower value 0.992 | locus YNL322C, strain KRE1 (second series), stronger effect = lower value 0.954 | locus YNR049C, strain mso1, stronger effect = lower value 0.975 | locus YNR052C, strain pop2, stronger effect = lower value 0.986 | locus YOL012C, strain htz1 1.62 | locus YOL147C, strain pex11, stronger effect = lower value 0.987 | locus YOR001W, strain rrp6, stronger effect = lower value 0.962 | locus YOR061W, strain CKA2, stronger effect = lower value 1 | locus YOR069W, strain VPS5, stronger effect = lower value 1 | locus YOR070C, strain gyp1, stronger effect = lower value 0.988 | locus YOR080W, strain dia2, stronger effect = lower value 0.994 | locus YOR083W, strain WHI5, stronger effect = lower value 0.975 | locus YOR106W, strain vam3, stronger effect = lower value 0.988 | locus YOR136W, strain idh2, stronger effect = lower value 0.976 | locus YOR144C, strain elg1, stronger effect = lower value 0.996 | locus YOR184W, strain ser1, stronger effect = lower value 0.988 | locus YOR265W, strain rbl2, stronger effect = lower value 0.989 | locus YOR270C, strain vph1, stronger effect = lower value 0.991 | locus YOR290C, strain snf2, stronger effect = lower value 0.962 | locus YOR316C, strain cot1, stronger effect = lower value 0.998 | locus YPL051W, strain arl3, stronger effect = lower value 0.988 | locus YPL055C, strain LGE1, stronger effect = lower value 0.963 | locus YPL078C, strain atp4, stronger effect = lower value 0.985 | locus YPL106C, strain sse1, stronger effect = lower value 0.969 | locus YPL240C, strain hsp82, stronger effect = lower value 0.988 | locus YPL241C, strain CIN2, stronger effect = lower value 1.01 | locus YPR119W, strain clb2, stronger effect = lower value 0.995 | locus YPR163C, strain tif3, stronger effect = lower value 0.983 | locus YPR167C, strain met16, stronger effect = lower value 0.99 | strain wtn01, stronger effect = lower value 0.995
